Results from PubChem BioAssay AID1159580 (chemical genetic matrix, 2015).
Out of some 5,500 compounds screened, about 2,000 (36%) were called active. Roughly 18% stayed inconclusive and do not appear here. No stated cut-off is given here; in the data, active means normalized growth mostly below about 0.91 (no sharp cut-off); inconclusive means no clear call, values can overlap the other calls; inactive means mostly above about 0.92. This is one part of the list.

Experiment: chemical genetic growth profiling, strain panel (AID 1159580);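 further: tested at 20 µM; growth read once vehicle control cultures reached saturation at 30 °C; 1 = growth at the plate median or of vehicle wells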
Conditions: growth OD

Measured: normalized growth

OC[C@H]1O[C@@](CO)(O[C@@H]2O[C@H](CO)[C@@H](O)[C@H](O)[C@H]2O)[C@@H](O[C@@H]2O[C@H](CO)[C@@H](O)[C@H](O)[C@H]2O)[C@@H]1O
active: S. cerevisiae deletion strains, locus YKR001C, strain vps1, stronger effect = lower value 1.11 [resistant]
inactive: S. cerevisiae deletion strains, locus YJR043C, strain POL32, stronger effect = lower value 1.04 | S. cerevisiae deletion strains, locus YJR066W, strain TOR1, stronger effect = lower value 0.956 | S. cerevisiae deletion strains, locus YKL009W, strain mrt4, stronger effect = lower value 1.03 | S. cerevisiae deletion strains, locus YKL068W, stronger effect = lower value 0.997 | S. cerevisiae deletion strains, locus YKL085W, strain MDH1 (second series), stronger effect = lower value 1.01 | S. cerevisiae deletion strains, locus YKL085W, strain MDH1, stronger effect = lower value 1.01 | S. cerevisiae deletion strains, locus YKL160W, strain elf1, stronger effect = lower value 1.02 | S. cerevisiae deletion strains, locus YKR026C, strain gcn3, stronger effect = lower value 0.994 | S. cerevisiae deletion strains, locus YKR091W, strain srl3, stronger effect = lower value 1.01 | S. cerevisiae deletion strains, locus YLL001W, strain dnm1, stronger effect = lower value 0.996 | S. cerevisiae deletion strains, locus YLL026W, stronger effect = lower value 1.02 | S. cerevisiae deletion strains, locus YLL041C, strain sdh2, stronger effect = lower value 1.01 | S. cerevisiae deletion strains, locus YLR027C, strain aat2, stronger effect = lower value 1.01 | S. cerevisiae deletion strains, locus YLR039C, strain RIC1, stronger effect = lower value 1.18 | S. cerevisiae deletion strains, locus YLR058C, strain SHM2, stronger effect = lower value 1.03 | S. cerevisiae deletion strains, locus YLR102C, strain apc9, stronger effect = lower value 1.02 | S. cerevisiae deletion strains, locus YLR113W, strain HOG1, stronger effect = lower value 0.986 | S. cerevisiae deletion strains, locus YLR221C, strain rsa3, stronger effect = lower value 1.01 | S. cerevisiae deletion strains, locus YLR258W, strain gsy2, stronger effect = lower value 1.02 | S. cerevisiae deletion strains, locus YLR262C, strain YPT6 (second series), stronger effect = lower value 1 | S. cerevisiae deletion strains, locus YLR262C, strain YPT6, stronger effect = lower value 1.16 | S. cerevisiae deletion strains, locus YLR268W, strain sec22, stronger effect = lower value 1.05 | S. cerevisiae deletion strains, locus YLR320W, strain mms22, stronger effect = lower value 1.03 | S. cerevisiae deletion strains, locus YLR330W, strain CHS5, stronger effect = lower value 1.02 | S. cerevisiae deletion strains, locus YLR342W, strain FKS1 (second series), stronger effect = lower value 1.08 | S. cerevisiae deletion strains, locus YLR342W, strain FKS1, stronger effect = lower value 1.02 | S. cerevisiae deletion strains, locus YLR357W, strain rsc2, stronger effect = lower value 0.991 | S. cerevisiae deletion strains, locus YLR370C, strain arc18, stronger effect = lower value 1.03 | S. cerevisiae deletion strains, locus YLR371W, strain rom2, stronger effect = lower value 0.999 | S. cerevisiae deletion strains, locus YLR384C, strain iki3, stronger effect = lower value 1.01 | S. cerevisiae deletion strains, locus YLR418C, strain cdc73, stronger effect = lower value 1.09 | S. cerevisiae deletion strains, locus YML016C, strain PPZ1, stronger effect = lower value 1.01 | S. cerevisiae deletion strains, locus YML032C, strain rad52, stronger effect = lower value 1.03 | S. cerevisiae deletion strains, locus YML120C, strain ndi1, stronger effect = lower value 1.03 | S. cerevisiae deletion strains, locus YML124C, strain tub3, stronger effect = lower value 1.01 | S. cerevisiae deletion strains, locus YMR058W, strain fet3, stronger effect = lower value 1.02 | S. cerevisiae deletion strains, locus YMR078C, strain ctf18, stronger effect = lower value 1.02 | S. cerevisiae deletion strains, locus YMR125W, strain sto1, stronger effect = lower value 1.02 | S. cerevisiae deletion strains, locus YMR129W, stronger effect = lower value 1.03 | S. cerevisiae deletion strains, locus YMR205C, strain PFK2, stronger effect = lower value 1.04 | S. cerevisiae deletion strains, locus YMR223W, strain ubp8, stronger effect = lower value 1.03 | S. cerevisiae deletion strains, locus YMR231W, strain pep5, stronger effect = lower value 1.01 | S. cerevisiae deletion strains, locus YMR263W, strain SAP30, stronger effect = lower value 1.02 | S. cerevisiae deletion strains, locus YMR307W, strain GAS1, stronger effect = lower value 1.03 | S. cerevisiae deletion strains, locus YNL067W, strain RPL9B, stronger effect = lower value 1.03 | S. cerevisiae deletion strains, locus YNL071W, strain lat1, stronger effect = lower value 1.01 | S. cerevisiae deletion strains, locus YNL128W, strain TEP1, stronger effect = lower value 1.03 | S. cerevisiae deletion strains, locus YNL183C, strain NPR1, stronger effect = lower value 0.946 | S. cerevisiae deletion strains, locus YNL209W, strain ssb2, stronger effect = lower value 1.02 | S. cerevisiae deletion strains, locus YNL233W, strain BNI4, stronger effect = lower value 1.06 | S. cerevisiae deletion strains, locus YNL248C, strain rpa49, stronger effect = lower value 1.01 | S. cerevisiae deletion strains, locus YNL250W, strain rad50, stronger effect = lower value 1.03 | S. cerevisiae deletion strains, locus YNL271C, strain bni1, stronger effect = lower value 1.02 | S. cerevisiae deletion strains, locus YNL298W, strain CLA4, stronger effect = lower value 1.02 | S. cerevisiae deletion strains, locus YNL307C, strain MCK1, stronger effect = lower value 1.01 | S. cerevisiae deletion strains, locus YNL322C, strain KRE1 (second series), stronger effect = lower value 1.02 | S. cerevisiae deletion strains, locus YNR049C, strain mso1, stronger effect = lower value 1.02 | S. cerevisiae deletion strains, locus YNR052C, strain pop2, stronger effect = lower value 1.03 | S. cerevisiae deletion strains, locus YOL006C, strain TOP1, stronger effect = lower value 1.23 | S. cerevisiae deletion strains, locus YOL012C, strain htz1 1.32 | S. cerevisiae deletion strains, locus YOL147C, strain pex11, stronger effect = lower value 1 | S. cerevisiae deletion strains, locus YOR001W, strain rrp6, stronger effect = lower value 1 | S. cerevisiae deletion strains, locus YOR061W, strain CKA2, stronger effect = lower value 1.04 | S. cerevisiae deletion strains, locus YOR069W, strain VPS5, stronger effect = lower value 1.02 | S. cerevisiae deletion strains, locus YOR070C, strain gyp1, stronger effect = lower value 1.01 | S. cerevisiae deletion strains, locus YOR080W, strain dia2, stronger effect = lower value 1.02 | S. cerevisiae deletion strains, locus YOR083W, strain WHI5, stronger effect = lower value 1.01 | S. cerevisiae deletion strains, locus YOR106W, strain vam3, stronger effect = lower value 1 | S. cerevisiae deletion strains, locus YOR136W, strain idh2, stronger effect = lower value 1.02 | S. cerevisiae deletion strains, locus YOR144C, strain elg1, stronger effect = lower value 1.02 | S. cerevisiae deletion strains, locus YOR184W, strain ser1, stronger effect = lower value 1.06 | S. cerevisiae deletion strains, locus YOR231W, strain MKK1, stronger effect = lower value 1 | S. cerevisiae deletion strains, locus YOR265W, strain rbl2, stronger effect = lower value 1.01 | S. cerevisiae deletion strains, locus YOR270C, strain vph1, stronger effect = lower value 1.05 | S. cerevisiae deletion strains, locus YOR290C, strain snf2, stronger effect = lower value 0.981 | S. cerevisiae deletion strains, locus YOR316C, strain cot1, stronger effect = lower value 1.02 | S. cerevisiae deletion strains, locus YPL051W, strain arl3, stronger effect = lower value 1.01 | S. cerevisiae deletion strains, locus YPL055C, strain LGE1, stronger effect = lower value 1.08 | S. cerevisiae deletion strains, locus YPL078C, strain atp4, stronger effect = lower value 1 | S. cerevisiae deletion strains, locus YPL106C, strain sse1, stronger effect = lower value 1.02 | S. cerevisiae deletion strains, locus YPL240C, strain hsp82, stronger effect = lower value 1.03 | S. cerevisiae deletion strains, locus YPL256C, strain CLN2, stronger effect = lower value 1 | S. cerevisiae deletion strains, locus YPR119W, strain clb2, stronger effect = lower value 1.03 | S. cerevisiae deletion strains, locus YPR141C, strain kar3, stronger effect = lower value 1.02 | S. cerevisiae deletion strains, locus YPR163C, strain tif3, stronger effect = lower value 1.04 | S. cerevisiae deletion strains, locus YPR167C, strain met16, stronger effect = lower value 1.02 | S. cerevisiae deletion strains, strain wtn01, stronger effect = lower value 1.04 | S. cerevisiae strains, strain wild type, stronger effect = lower value 1.04
